The supplement of paper PMC10849652
Targets with a hit are over-represented here; the source holds about 8,800 in all. About 0.5% of all pairs of compound and target were hits. Values without a mark were called inactive.

How the values were obtained:
Test in all cases: log2 fold change, soluble protein after heating vs DMSO (PISA); higher = thermal stabilisation; K562 lysate, 10 uM; active = over 0.2 and 3.5 SD of the protein, either way, in both replicates (recomputed)
[1] = compound: C#Cc1cccc(Nc2ncnc3cc(OCCOC)c(OCCOC)cc23)c1 [erlotinib]
Summary of the method: (§1)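 Soluble protein was defined as the supernatant remaining after 21,000xg for 90 min, following pooling of heated aliquots and adjustment to 0.5% NP-40 at 4°C. Before that, crude K562 extract at 1 mg/mL protein in PBS pH 7.4 with 1 mM MgCl2 was treated with 10 μM compound for 30 min and heated for 3 min across 48°C-58°C. Quantification used TMTpro 16plex LC-MS/MS with channel sums equalised, and values are log-two fold changes in thermal stability relative to solvent controls from duplicates.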

[2] = compound: C/C(=N\NC(=O)C1=CC(=CC=C1)S(=O)(=O)N2CCOCC2)/C3=C(C=CC(=C3)Cl)O
Summary of the method: as §1

[3] = compound: C1=CC(=CC=C1C2=NC3=C(N2)C=C(C=C3)C(=O)N)OC4=CC=C(C=C4)Cl
Summary of the method: as §1

[4] = compound: C1=CC2=C(C=CC(=C2)/C=C\3/C(=O)NC(=NCC4=CC=CS4)S3)N=C1
Summary of the method: as §1

[5] = compound: C1=CC2=NC=CN=C2C=C1/C=C/3\C(=O)NC(=O)S3
Summary of the method: as §1

[6] = compound: C1=CC=C(C=C1)C2=NC(=C(N2)C3=CC=NC=C3)C4=CC(=C(C=C4)Cl)O
Summary of the method: as §1

[7] = compound: C1=CC=C2C(=C1)C3=NNC4=CC=CC(=C43)C2=O
Summary of the method: as §1

[8] = compound: C1CCN(C1)C(=O)NC2=CC=CC(=C2)NC3=NC=C(C(=N3)NCCC4=CN=CN4)Br
Summary of the method: as §1

[9] = compound: C1CN(CCC1(CC2=CC=C(C=C2)Cl)N)C3=NC=NC4=C3C=CN4
Summary of the method: as §1

[10] = compound: C1COCCN1CCN2C3=CC=CC=C3N=C2NC(=O)C4=CC(=CC=C4)[N+](=O)[O-] [IRAK-1-4 Inhibitor I]
Summary of the method: as §1

[11] = compound: C=CC(=O)N1CCC[C@@H](n2nc(-c3ccc(Oc4ccccc4)cc3)c3c(N)ncnc32)C1 [ibrutinib]
Summary of the method: as §1

[12] = compound: CC(=O)c1cnc2ccc(-c3cc(Cl)c(O)c(Cl)c3)nc2c1N[C@H]1CC[C@H](CN(C)C)CC1
Summary of the method: as §1

[13] = compound: CC(C)(C)Cn1c(N)nc2ccc(-c3[nH]c(C(C)(C)C)nc3-c3ccc(F)cc3)nc21 [ralimetinib]
Summary of the method: as §1

[14] = compound: CC(C)(O)CC(=O)NCCn1ccc2ncnc(Nc3ccc(Oc4cccc(C(F)(F)F)c4)c(Cl)c3)c21
Summary of the method: as §1

[15] = compound: CC(C)C1=C2N=C(C=C(N2N=C1)NCC3=CC=CC=C3)NCCCCCCN
Summary of the method: as §1

[16] = compound: CC1=C(C(CC(=O)N1)C2=CC=C(C=C2)C(F)(F)F)C(=O)NC3=C(C=C4C(=C3)C=NN4)F
Summary of the method: as §1

[17] = compound: CC1=C(C2=C(C=C1)C(=O)C3=CC=CC=C3N2CCCN)C
Summary of the method: as §1

[18] = compound: CC1=C(C=C(C=C1)NC(=O)C2=CC(=CC=C2)C(C)(C)C#N)NC3=CC4=C(C=C3)N=CN(C4=O)C
Summary of the method: as §1

[19] = compound: CC1=C(C=C(C=C1)NC(=O)C2=CC(=CC=C2)N(C)C)NC(=O)C3=CC=C(C=C3)O
Summary of the method: as §1

[20] = compound: CC1=CC=C(C=C1)SC2=C3C=C(SC3=CN=C2)C(=O)N
Summary of the method: as §1

Chain of UniProt Q53S58 (Q53S58 whole entry, looked up): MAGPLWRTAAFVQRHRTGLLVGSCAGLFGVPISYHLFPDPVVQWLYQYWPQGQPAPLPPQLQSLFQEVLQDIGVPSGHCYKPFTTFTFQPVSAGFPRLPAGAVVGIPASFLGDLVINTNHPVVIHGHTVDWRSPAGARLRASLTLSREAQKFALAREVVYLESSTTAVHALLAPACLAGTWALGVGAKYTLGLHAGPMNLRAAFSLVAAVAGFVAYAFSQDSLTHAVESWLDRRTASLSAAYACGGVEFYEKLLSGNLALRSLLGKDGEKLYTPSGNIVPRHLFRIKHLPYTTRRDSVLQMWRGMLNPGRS
Chain of UniProt O75865 (O75865 whole entry, looked up): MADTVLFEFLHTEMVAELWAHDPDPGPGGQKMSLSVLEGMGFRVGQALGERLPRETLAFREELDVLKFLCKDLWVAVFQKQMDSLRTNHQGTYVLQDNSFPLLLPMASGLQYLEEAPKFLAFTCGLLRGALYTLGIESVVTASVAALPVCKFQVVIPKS
Chain of UniProt P67936 (P67936 whole entry, looked up): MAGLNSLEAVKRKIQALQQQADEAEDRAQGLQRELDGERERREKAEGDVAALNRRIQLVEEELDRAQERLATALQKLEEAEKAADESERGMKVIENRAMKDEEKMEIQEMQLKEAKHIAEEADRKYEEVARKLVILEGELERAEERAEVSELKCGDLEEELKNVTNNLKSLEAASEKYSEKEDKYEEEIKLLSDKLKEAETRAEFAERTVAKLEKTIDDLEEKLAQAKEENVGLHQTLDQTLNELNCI
Chain of UniProt Q9H3M7 (Q9H3M7 whole entry, looked up): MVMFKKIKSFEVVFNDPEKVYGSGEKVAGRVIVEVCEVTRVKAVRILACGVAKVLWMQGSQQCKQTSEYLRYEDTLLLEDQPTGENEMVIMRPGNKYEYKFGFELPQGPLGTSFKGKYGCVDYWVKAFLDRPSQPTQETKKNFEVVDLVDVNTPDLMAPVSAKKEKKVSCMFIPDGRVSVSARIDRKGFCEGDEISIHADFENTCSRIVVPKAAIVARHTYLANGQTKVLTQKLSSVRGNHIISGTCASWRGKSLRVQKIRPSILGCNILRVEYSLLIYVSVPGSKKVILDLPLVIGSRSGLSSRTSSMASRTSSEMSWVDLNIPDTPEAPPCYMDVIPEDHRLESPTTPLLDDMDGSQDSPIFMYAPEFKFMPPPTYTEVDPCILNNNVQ
Chain of UniProt Q6PJ69 (Q6PJ69 whole entry, looked up): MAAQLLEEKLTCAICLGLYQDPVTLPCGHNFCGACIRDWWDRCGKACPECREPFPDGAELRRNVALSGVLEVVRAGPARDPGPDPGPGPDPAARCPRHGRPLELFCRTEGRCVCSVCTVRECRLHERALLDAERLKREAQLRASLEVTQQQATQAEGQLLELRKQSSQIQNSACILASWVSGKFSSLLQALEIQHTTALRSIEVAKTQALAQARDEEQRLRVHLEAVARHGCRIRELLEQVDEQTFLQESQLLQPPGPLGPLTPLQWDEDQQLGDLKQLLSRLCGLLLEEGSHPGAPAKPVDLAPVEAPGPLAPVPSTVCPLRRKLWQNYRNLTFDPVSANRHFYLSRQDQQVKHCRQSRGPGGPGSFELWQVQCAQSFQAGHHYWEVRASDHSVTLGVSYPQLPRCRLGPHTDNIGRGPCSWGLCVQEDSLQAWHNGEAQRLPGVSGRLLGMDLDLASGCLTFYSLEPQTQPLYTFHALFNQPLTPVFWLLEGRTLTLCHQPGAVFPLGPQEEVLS
Chain of UniProt Q8TBZ6 (Q8TBZ6 whole entry, looked up): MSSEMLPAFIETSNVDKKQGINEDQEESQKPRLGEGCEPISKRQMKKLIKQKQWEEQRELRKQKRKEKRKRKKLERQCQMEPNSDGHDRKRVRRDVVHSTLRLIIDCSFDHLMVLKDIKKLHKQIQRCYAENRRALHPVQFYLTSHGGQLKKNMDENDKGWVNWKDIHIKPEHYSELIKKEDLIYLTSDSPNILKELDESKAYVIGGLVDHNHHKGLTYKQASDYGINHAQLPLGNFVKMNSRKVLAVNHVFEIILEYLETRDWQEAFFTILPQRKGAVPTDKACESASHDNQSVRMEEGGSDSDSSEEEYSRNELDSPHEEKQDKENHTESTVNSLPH
Chain of UniProt Q96Q05 (Q96Q05 whole entry, looked up): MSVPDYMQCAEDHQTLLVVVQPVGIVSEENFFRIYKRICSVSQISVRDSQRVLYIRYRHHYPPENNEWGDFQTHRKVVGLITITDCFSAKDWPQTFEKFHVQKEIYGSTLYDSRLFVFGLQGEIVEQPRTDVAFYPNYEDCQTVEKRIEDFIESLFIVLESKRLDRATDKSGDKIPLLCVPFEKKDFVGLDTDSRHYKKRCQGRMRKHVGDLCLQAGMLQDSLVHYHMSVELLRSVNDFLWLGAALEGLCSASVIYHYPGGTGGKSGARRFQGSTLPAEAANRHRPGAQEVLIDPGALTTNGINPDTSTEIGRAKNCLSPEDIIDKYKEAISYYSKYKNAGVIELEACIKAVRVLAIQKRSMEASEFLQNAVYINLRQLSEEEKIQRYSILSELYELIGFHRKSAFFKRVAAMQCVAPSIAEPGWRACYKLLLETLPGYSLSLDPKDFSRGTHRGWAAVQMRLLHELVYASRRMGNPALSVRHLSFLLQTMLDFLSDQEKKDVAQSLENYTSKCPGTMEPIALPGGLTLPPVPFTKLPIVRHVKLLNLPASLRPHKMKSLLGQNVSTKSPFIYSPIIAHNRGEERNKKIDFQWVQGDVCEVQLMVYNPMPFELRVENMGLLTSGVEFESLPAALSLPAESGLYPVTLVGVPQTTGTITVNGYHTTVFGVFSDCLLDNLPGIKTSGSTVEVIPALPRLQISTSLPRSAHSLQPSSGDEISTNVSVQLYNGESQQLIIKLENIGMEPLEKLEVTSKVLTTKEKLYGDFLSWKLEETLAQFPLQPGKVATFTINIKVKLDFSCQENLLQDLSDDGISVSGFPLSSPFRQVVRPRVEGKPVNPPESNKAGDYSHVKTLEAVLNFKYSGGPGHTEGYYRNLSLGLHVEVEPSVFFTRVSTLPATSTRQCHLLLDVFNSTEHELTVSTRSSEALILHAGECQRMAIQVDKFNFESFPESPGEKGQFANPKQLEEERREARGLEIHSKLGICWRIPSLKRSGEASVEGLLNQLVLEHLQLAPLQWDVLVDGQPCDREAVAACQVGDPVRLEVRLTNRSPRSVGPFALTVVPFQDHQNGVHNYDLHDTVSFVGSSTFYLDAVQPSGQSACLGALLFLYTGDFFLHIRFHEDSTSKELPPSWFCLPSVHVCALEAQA
Chain of UniProt Q92547 (Q92547 whole entry, looked up): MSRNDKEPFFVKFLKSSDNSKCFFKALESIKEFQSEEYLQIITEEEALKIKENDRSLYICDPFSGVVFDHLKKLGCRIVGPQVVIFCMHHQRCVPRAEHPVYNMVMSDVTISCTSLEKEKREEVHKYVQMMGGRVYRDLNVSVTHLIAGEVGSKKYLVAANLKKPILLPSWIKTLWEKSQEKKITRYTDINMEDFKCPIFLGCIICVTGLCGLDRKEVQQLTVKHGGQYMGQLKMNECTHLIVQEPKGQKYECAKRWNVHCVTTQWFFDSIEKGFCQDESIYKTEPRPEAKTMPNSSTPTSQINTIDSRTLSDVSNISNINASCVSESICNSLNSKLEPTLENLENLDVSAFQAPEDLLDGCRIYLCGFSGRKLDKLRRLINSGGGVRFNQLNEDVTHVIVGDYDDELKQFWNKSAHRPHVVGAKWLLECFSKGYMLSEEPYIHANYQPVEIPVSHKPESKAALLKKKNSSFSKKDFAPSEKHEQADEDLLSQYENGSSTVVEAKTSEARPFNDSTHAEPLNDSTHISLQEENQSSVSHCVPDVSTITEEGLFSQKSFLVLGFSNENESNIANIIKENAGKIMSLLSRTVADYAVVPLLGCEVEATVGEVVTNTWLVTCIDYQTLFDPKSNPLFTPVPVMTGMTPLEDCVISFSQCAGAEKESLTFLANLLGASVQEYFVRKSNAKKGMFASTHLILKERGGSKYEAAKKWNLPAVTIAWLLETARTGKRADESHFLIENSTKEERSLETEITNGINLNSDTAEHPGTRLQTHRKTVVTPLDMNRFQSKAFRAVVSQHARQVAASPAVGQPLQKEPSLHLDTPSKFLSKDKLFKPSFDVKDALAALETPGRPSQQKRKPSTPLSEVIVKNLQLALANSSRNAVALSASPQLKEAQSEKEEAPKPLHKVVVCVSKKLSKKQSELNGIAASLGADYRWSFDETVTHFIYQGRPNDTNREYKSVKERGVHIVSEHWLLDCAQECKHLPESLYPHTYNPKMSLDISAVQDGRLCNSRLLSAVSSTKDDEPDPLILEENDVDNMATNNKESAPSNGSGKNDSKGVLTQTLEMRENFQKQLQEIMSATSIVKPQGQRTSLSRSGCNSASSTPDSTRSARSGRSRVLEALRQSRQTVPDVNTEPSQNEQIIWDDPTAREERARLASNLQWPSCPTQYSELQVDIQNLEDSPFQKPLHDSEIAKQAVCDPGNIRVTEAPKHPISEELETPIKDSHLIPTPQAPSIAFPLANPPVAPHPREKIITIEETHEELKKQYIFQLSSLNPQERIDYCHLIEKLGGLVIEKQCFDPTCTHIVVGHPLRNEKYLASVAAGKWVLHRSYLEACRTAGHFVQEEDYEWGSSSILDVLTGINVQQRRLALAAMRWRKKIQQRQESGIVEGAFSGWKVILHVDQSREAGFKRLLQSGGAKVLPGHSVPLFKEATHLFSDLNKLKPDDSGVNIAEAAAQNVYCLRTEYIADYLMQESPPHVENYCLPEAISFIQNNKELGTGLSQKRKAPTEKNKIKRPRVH
Chain of UniProt Q8N511 (Q8N511 whole entry, looked up): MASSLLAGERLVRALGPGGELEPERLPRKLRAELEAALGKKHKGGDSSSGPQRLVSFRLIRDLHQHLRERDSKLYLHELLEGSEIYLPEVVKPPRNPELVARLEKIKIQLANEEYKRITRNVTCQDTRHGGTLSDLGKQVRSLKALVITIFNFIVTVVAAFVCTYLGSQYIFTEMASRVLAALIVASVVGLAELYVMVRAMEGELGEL

Row | Target | log2 fold change [1] | log2 fold change [2] | log2 fold change [3] | log2 fold change [4] | log2 fold change [5] | log2 fold change [6] | log2 fold change [7] | log2 fold change [8] | log2 fold change [9] | log2 fold change [10] | log2 fold change [11] | log2 fold change [12] | log2 fold change [13] | log2 fold change [14] | log2 fold change [15] | log2 fold change [16] | log2 fold change [17] | log2 fold change [18] | log2 fold change [19] | log2 fold change [20]
1 | TMEM199 (UniProt Q8N511) | 0.002 | -0.03 | -0.034 | 0.032 | 0.018 | -0.013 | -0.087 | -0.065 | 0.027 | -0.033 | 0.067 | 0.001 | -0.001 | -0.078 | -0.003 | 0.001 | -0.275 (active) | -0.043 | -0.016 | 0.009
2 | TMEM161B (UniProt Q8NDZ6) | 0.051 | -0.08 | -0.017 | 0.174 | 0.007 | -0.068 | -0.133 | 0.052 | -0.01 | 0.09 | -0.026 | 0.197 | 0 | -0.224 | -0.113 | -0.005 |  | 0.027 | 0.108 | -0.012
3 | TCF12 isoform 3 (UniProt Q99081) | -0.001 | -0.025 | 0.081 | 0.006 | -0.004 | -0.017 | 0.003 | -0.063 | 0.006 | 0.051 | 0.059 | -0.029 | -0.022 | -0.054 | 0.002 | -0.008 | 0.064 | -0.008 | 0.011 | 0.109
4 | TRAPPC9 isoform 2 (UniProt Q96Q05) | 0.033 | 0.113 | -0.01 | 0.006 | -0.04 | -0.012 | -0.005 | 0.027 | 0.034 | 0.027 | 0.003 | 0.019 | 0.055 | -0.025 | -0.003 | -0.043 | -0.023 | 0.02 | -0.016 | -0.001
5 | TRAPPC6A isoform 2 (UniProt O75865) | 0.018 | 0.095 | 0.002 | 0.049 | -0.055 | -0.016 | -0.005 | 0.154 | 0.095 | 0.047 | -0.023 | -0.011 | -0.027 | -0.037 | -0.031 | -0.052 | 0.012 | 0.008 | 0.004 | -0.062
6 | TXNIP (UniProt Q9H3M7) | 0.036 | -0.165 | -0.057 | -0.045 | -0.001 | -0.003 | 0.048 | -0.042 | 0.017 | 0.041 | -0.009 |  | 0.007 | -0.02 | -0.053 | 0.011 | -0.036 | 0.037 | 0.016 | 
7 | TRIM65 (UniProt Q6PJ69) | 0.047 | -0.072 | -0.008 | 0.021 | -0.005 | -0.044 | -0.054 | 0.026 | 0.007 | -0.025 | 0.053 | 0.073 | 0.046 | -0.035 | 0.005 | 0.047 | 0.006 | 0.006 | 0.003 | -0.063
8 | UCHL5 (UniProt Q5LJA9) | -0.052 | 0.084 | 0.005 | -0.024 | -0.032 | 0.016 | -0.045 | 0.035 | 0.006 | 0.054 | 0.009 | 0.078 | -0.007 | -0.113 | 0.044 |  | 0 | 0.012 | 0.035 | 0.01
9 | TUBB2A (UniProt Q13885) | 0.008 | 0.04 | 0.004 | -0.021 | -0.028 | -0.008 | -0.03 | 0.014 | 0.026 | 0.019 | 0.005 | 0.014 | 0.032 | -0.005 | 0.027 | 0.02 | 0.001 | -0.011 | 0.032 | 0.001
10 | TFPI (UniProt P10646) | -0.069 | 0.093 | 0.011 | 0.089 | -0.141 | -0.02 | -0.232 | -0.096 | 0.065 | 0.003 | 0.024 | 0.035 | 0.046 | -0.003 | -0.011 | -0.042 |  | 0.021 | -0.027 | 0.073
11 | TOPBP1 (UniProt Q92547) | 0.004 | -0.056 | -0.034 | 0.018 | 0.002 | 0.003 | -0.009 | -0.134 | 0.072 | -0.006 | 0.012 | 0.003 | 0.011 | 0.011 | 0.006 | -0.02 | -0.01 | -0.035 | 0.041 | 0.055
12 | TUBB4A (UniProt M0QYM7) | -0.017 | -0.063 | 0.071 | -0.015 | -0.322 | 0.044 | -0.097 | -0.038 | -0.027 | 0.025 | 0.092 | 0.049 | 0.103 | -0.117 | 0.005 | -0.102 |  | 0.13 | 0.102 | 0.024
13 | TMEM177 (UniProt Q53S58) | 0.042 | 0.06 | -0.042 | 0.016 | -0.019 | -0.054 | 0.148 | 0.019 | 0.005 | 0 | 0.079 | -0.022 | -0.287 | -0.311 (active) | 0.007 |  |  | -0.03 | 0.032 | -0.005
14 | TPM4 isoform 2 (UniProt P67936) | -0.06 | 0.011 | -0.048 | 0.067 | 0.002 | 0.024 | -0.016 | 0.016 | -0.015 | -0.022 | -0.062 | 0.016 | -0.005 | 0.032 | -0.034 | -0.027 | -0.025 | -0.06 | -0.004 | 0
15 | TUBB6 (UniProt K7ES63) | -0.19 | 0.058 | -0.06 | 0.047 | -0.01 | -0.154 | -0.029 | -0.19 | -0.22 | 0.048 | -0.005 | 0.076 | 0.094 | -0.07 | 0.132 | -0.061 |  | -0.005 | 0.027 | -0.098
16 | TRMT10A (UniProt Q8TBZ6) | -0.003 | -0.26 | -0.007 | -0.018 | -0.024 | 0.018 | 0.252 (active) | -0.017 | 0.044 | 0.044 | -0.002 | -0.003 | 0.021 | -0.01 | -0.033 | 0.009 | -0.031 | 0.06 | -0.022 | 0.07
